GIRK2 activator: activators of NPY4-receptor-primed GIRK2 channels, summary, cell-based, HEK293, thallium flux | G protein-activated inward rectifier potassium channel 2 (Homo sapiens), P48051 | HEK293 GIRK2/NPY4 cells, thallium flux fluorescence | activation (% efficacy), % for hits at 37.5 µM | 34,000 tested, under 10 active;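 active = primary screen hit, no activity in plain HEK293 cells, and in GIRK2-only cells above 5% efficacy rising with concentration; inactive = the rest, including fluorescent compounds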;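 note: efficacy is normalized control-subtracted fluorescence 15 s after thallium addition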
AMPAR-TARP mod: modulators of GluA2-stargazin AMPA receptor complexes, primary screen, cell-based, membrane potential dye | calls only at 30 µM | AID 1259245, 2017 | HEK293 GluA2+stargazin, membrane potential dye (FDSS), glutamate EC50; hits were called plate by plate, in both directions | 3.5% of 40,000 active | Voltage-dependent calcium channel gamma-2 subunit (Mus musculus) + Glutamate receptor 2 …;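 active = any of four per-well response measures lying three or more SD from its plate-wide compound average, in either direction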
An asterisk follows results filed as active. Shown is part of a subset that was picked to be rich in hits.

Results for CCc1ccc(S(=O)(=O)N2CCN(c3ccc4nnc(-c5ccco5)n4n3)CC2)cc1 ?
GIRK2 activator: inactive; AMPAR-TARP mod: inactive

What do the screens show for `CC(C)N(CC#CCNS(=O)(=O)c1ccc(OC(F)(F)F)cc1)C(C)C`?
AMPAR-TARP mod: active

How did Cc1cc(NC(=O)c2ccc(=O)n(Cc3cccc(F)c3)n2)on1 do in these assays?
GIRK2 activator: inactive; AMPAR-TARP mod: inactive

How did COc1ccc(N2C(=O)CN(CCc3ccccc3OC)C3CS(=O)(=O)CC32)cc1 (configuration not stated) do in these assays?
GIRK2 activator: inactive; AMPAR-TARP mod: inactive

What do the screens show for `Cc1cccc(NC(=O)CC2CCCCN2S(=O)(=O)c2cccs2)c1C` (configuration not stated)?
GIRK2 activator: inactive; AMPAR-TARP mod: active

How did COc1ccc(N2CCN(CCn3c(C)c(C)n4c5c(=O)[nH]c(=O)n(C)c5nc34)CC2)cc1 do in these assays?
AMPAR-TARP mod: inactive

How did COC1CS(=O)(=O)CC1OC (configuration not stated) do in these assays?
AMPAR-TARP mod: active

What do the screens show for `Cc1cccc2sc(N(CCN3CCOCC3)C(=O)c3ccc([N+](=O)[O-])s3)nc12`?
GIRK2 activator: inactive; AMPAR-TARP mod: inactive

Results for CC(C)N1CCc2c(sc(NC(=O)c3ccco3)c2-c2nc3ccccc3s2)C1 ?
AMPAR-TARP mod: active

What do the screens show for `CCc1nnc(NS(=O)(=O)c2ccc(NC(=O)C3CCCCC3)cc2)s1`?
AMPAR-TARP mod: inactive

How did COc1ncccc1C(=O)N1CC(c2nc(C)no2)C1 do in these assays?
GIRK2 activator: inactive; AMPAR-TARP mod: inactive

How did CN1CCN(c2nnnc3c2cnn3-c2ccccc2)CC1 do in these assays?
GIRK2 activator: inactive; AMPAR-TARP mod: inactive

How did CCc1cccc2sc(N3CCN(C(=O)CS(=O)(=O)c4ccc(OC)cc4)CC3)nc12 do in these assays?
AMPAR-TARP mod: inactive

How did O=C(NCCn1ncc2c(N3CCCC3)ncnc21)c1ccc(S(=O)(=O)N2CCCC2)cc1 do in these assays?
AMPAR-TARP mod: inactive

What do the screens show for `Nc1nc(SCC(=O)NCc2ccccc2)ncc1S(=O)(=O)c1ccc(Br)s1`?
GIRK2 activator: inactive; AMPAR-TARP mod: inactive

Results for O=C1CCc2cc(S(=O)(=O)N3CCc4ccccc4C3)cc3c2N1CC3 ?
GIRK2 activator: inactive; AMPAR-TARP mod: inactive

Results for O=C(c1cccs1)N(C(=O)N1CCCCC1)c1ccc(Cl)cc1 ?
AMPAR-TARP mod: active

Results for COc1ccc(F)cc1CN1CCN(c2cc(C)nc3c4c(C)cc(C)nc4nn23)CC1 ?
GIRK2 activator: inactive; AMPAR-TARP mod: active

What do the screens show for `CSCCn1c(=NC(=O)c2cc(C)no2)sc2cc3c(cc21)OCCO3`?
GIRK2 activator: inactive; AMPAR-TARP mod: active

Results for Cc1cc(C)cc(C(=O)N2CCN(c3nc(C)cc(N4CCCCC4)n3)CC2)c1 ?
AMPAR-TARP mod: inactive

How did CCCCn1c(NCCCN2CCOCC2)nc2c1c(=O)[nH]c(=O)n2C do in these assays?
GIRK2 activator: inactive; AMPAR-TARP mod: inactive

How did O=C(Nc1cccc(C(F)(F)F)c1)c1ccc(S(=O)(=O)NCc2cccs2)o1 do in these assays?
GIRK2 activator: inactive; AMPAR-TARP mod: active

What do the screens show for `CCOCC(=O)NCCCn1nc(-c2ccco2)ccc1=O`?
GIRK2 activator: inactive

Results for Cc1csc(C(=O)NCC2CCN(C(=O)c3cc4ccccc4o3)CC2)c1 ?
GIRK2 activator: inactive; AMPAR-TARP mod: active

How did COc1ccc(NS(=O)(=O)c2ccc3c(c2)OCCO3)cc1N1CCCCC1=O do in these assays?
GIRK2 activator: inactive; AMPAR-TARP mod: inactive

What do the screens show for `O=C(Nc1nc(-c2ccc3c(c2)OCO3)cs1)C1CCN(S(=O)(=O)c2cccs2)CC1`?
AMPAR-TARP mod: inactive

How did COc1ccc(N2CC(C(=O)Nc3nn(C)c4c3CC(C)C(=O)N4)CC2=O)cc1 (configuration not stated) do in these assays?
GIRK2 activator: inactive; AMPAR-TARP mod: inactive

Results for COc1ccc(OC)c2sc(N(CCN3CCOCC3)C(=O)c3ccn(C)n3)nc12 ?
GIRK2 activator: inactive; AMPAR-TARP mod: inactive

How did COc1cc(/C=C/c2ccc3cccc(O)c3n2)cc(Br)c1O do in these assays?
AMPAR-TARP mod: active

How did Cc1nc(NCCNC(=O)Nc2ccc(C)c(F)c2)cc(-n2cccn2)n1 do in these assays?
GIRK2 activator: inactive; AMPAR-TARP mod: inactive

How did COc1ccc(OC)c(C(=O)/C=C/c2ccc(OC)c(OC)c2)c1 do in these assays?
AMPAR-TARP mod: inactive

How did O=C(CSc1nc(=O)n(CCO)c2c1CCC2)Nc1ccc(F)c([N+](=O)[O-])c1 do in these assays?
GIRK2 activator: inactive; AMPAR-TARP mod: active

What do the screens show for `CCOc1ccc(-n2nnnc2SC(C)C(=O)Nc2ccccc2C(=O)OC)cc1` (configuration not stated)?
AMPAR-TARP mod: active
